Inhibition data for two molecules are collected here from ChEMBL document CHEMBL1961873, “Compounds: GSK PKIS; Assays: Nanosyn kinase panel” (2012).

Assay [1] concerns the target T1, Inhibitor of nuclear factor kappa-B kinase subunit epsilon (Homo sapiens) (UniProt Q14164).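 Also: reported values are averaged percent inhibition figures against human IKKε.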
T1 sequence (whole entry): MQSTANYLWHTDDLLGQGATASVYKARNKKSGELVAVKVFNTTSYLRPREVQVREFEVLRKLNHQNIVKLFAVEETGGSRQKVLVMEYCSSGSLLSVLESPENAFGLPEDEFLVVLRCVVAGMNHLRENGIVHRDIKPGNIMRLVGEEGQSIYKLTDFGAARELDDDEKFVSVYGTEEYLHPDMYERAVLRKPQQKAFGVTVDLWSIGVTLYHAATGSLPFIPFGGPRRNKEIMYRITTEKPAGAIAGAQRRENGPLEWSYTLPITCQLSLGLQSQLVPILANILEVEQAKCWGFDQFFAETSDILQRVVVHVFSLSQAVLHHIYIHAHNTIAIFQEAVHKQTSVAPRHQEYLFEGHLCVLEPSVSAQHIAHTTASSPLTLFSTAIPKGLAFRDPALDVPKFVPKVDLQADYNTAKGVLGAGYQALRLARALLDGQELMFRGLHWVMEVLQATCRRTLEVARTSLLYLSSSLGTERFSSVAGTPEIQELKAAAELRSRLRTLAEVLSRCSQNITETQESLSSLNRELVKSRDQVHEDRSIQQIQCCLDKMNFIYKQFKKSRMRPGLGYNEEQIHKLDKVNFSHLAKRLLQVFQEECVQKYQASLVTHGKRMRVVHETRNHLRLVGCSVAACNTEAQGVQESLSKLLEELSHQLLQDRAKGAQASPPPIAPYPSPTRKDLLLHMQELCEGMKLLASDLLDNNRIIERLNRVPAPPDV
Conditions: at 1 µM.

The target of assay [2] is T2, Serine/threonine-protein kinase Nek1 (Homo sapiens) (UniProt Q96PY6).
T2 sequence (whole entry): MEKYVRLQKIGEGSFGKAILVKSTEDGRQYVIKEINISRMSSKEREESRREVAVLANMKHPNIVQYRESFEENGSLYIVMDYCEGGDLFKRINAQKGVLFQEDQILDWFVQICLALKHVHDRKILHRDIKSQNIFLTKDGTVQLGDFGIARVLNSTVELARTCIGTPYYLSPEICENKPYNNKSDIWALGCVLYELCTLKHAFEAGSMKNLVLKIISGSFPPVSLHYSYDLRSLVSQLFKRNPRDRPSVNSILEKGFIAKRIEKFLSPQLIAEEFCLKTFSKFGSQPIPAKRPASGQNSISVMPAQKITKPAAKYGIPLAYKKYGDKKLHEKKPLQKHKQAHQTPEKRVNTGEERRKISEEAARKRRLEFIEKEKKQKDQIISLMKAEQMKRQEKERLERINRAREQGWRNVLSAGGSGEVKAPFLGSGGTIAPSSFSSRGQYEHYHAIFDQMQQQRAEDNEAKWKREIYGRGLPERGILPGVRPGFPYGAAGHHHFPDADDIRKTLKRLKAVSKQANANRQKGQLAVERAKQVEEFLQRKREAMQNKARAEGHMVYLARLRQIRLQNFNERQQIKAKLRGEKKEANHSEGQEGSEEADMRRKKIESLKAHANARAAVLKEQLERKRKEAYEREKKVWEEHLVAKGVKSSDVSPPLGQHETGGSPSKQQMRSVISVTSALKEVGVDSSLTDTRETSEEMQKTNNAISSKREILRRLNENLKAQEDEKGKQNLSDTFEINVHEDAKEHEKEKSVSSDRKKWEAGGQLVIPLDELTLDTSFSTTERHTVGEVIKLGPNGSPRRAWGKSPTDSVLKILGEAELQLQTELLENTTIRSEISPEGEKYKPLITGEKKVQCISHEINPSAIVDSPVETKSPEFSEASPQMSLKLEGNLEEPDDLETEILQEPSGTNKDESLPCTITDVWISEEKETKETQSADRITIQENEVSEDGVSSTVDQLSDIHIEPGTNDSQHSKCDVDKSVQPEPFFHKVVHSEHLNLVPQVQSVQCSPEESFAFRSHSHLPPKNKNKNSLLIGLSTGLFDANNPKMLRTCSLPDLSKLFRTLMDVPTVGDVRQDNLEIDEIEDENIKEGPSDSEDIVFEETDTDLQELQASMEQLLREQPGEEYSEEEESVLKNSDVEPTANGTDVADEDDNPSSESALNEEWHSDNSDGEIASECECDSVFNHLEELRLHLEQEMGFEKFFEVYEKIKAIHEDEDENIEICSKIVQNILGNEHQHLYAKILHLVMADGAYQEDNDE
Conditions: at 0.1 µM.

For assay [3], the target named is T2, Serine/threonine-protein kinase Nek1 (Homo sapiens). To be noted: at 1 µM.
For assay [4], the target named is T3, Serine/threonine-protein kinase Nek2 (Homo sapiens) (UniProt P51955).
T3 sequence (whole entry): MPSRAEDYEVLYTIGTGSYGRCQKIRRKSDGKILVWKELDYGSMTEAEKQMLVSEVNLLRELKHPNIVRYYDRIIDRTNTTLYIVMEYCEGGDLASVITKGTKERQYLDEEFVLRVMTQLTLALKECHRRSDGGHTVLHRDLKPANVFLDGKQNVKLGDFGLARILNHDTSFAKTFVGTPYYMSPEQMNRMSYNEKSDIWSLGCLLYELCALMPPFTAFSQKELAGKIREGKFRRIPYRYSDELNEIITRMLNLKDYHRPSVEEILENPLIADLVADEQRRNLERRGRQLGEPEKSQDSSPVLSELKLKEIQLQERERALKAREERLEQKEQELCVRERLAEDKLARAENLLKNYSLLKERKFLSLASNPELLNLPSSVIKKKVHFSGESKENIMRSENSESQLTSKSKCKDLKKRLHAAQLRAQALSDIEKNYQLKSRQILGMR
To be noted: at 0.1 µM.

Assay [5] addresses T3, Serine/threonine-protein kinase Nek2 (Homo sapiens). Conditions: at 1 µM.
For assay [6], the target named is Serine/threonine-protein kinase Nek6 (Homo sapiens) (UniProt Q9HC98). To be noted: at 0.1 µM.
The target is the same in assay [7]. To be noted: at 1 µM.
In assay [8] the target is Serine/threonine-protein kinase Nek7 (Homo sapiens) (UniProt Q8TDX7). Conditions: at 0.1 µM.
For assay [9] the target is unchanged. Conditions: at 1 µM.
Assay [10] addresses T4, Serine/threonine-protein kinase Nek9 (Homo sapiens) (UniProt Q8TD19).
T4 sequence (whole entry): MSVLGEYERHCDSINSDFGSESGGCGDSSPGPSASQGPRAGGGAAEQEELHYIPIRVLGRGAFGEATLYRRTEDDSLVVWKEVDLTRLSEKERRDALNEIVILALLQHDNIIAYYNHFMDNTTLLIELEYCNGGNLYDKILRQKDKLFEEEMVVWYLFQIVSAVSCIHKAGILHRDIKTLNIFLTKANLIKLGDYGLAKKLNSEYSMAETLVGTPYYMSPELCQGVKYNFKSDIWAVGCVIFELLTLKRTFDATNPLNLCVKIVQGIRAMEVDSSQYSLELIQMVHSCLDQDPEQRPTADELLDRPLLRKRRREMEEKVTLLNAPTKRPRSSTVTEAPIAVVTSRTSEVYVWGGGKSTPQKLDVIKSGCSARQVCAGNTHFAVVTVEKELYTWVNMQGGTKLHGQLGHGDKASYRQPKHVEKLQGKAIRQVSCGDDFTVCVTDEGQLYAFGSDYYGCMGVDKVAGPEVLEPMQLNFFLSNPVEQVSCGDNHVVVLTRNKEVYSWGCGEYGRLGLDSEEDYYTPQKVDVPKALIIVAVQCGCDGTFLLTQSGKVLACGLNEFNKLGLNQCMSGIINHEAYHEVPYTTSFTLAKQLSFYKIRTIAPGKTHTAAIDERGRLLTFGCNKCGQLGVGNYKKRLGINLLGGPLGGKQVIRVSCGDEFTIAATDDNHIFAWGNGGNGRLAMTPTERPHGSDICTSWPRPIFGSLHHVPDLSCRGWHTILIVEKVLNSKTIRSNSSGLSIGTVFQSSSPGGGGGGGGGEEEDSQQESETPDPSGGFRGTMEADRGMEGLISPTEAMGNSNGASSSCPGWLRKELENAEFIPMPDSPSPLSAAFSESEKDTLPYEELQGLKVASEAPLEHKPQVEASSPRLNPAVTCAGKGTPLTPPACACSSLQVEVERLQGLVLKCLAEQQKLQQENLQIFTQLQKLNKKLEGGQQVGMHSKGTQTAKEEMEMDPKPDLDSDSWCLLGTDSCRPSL
Conditions: at 0.1 µM.

Assay [11] addresses T4, Serine/threonine-protein kinase Nek9 (Homo sapiens). Conditions: at 1 µM.
In assay [12] the target is Serine/threonine-protein kinase PLK1 (Homo sapiens) (UniProt P53350). To be noted: at 0.1 µM.
The target is the same in assay [13]. To be noted: at 1 µM.
The target in assay [14] is T5, Dual specificity protein kinase TTK (Homo sapiens) (UniProt P33981).
T5 sequence (whole entry): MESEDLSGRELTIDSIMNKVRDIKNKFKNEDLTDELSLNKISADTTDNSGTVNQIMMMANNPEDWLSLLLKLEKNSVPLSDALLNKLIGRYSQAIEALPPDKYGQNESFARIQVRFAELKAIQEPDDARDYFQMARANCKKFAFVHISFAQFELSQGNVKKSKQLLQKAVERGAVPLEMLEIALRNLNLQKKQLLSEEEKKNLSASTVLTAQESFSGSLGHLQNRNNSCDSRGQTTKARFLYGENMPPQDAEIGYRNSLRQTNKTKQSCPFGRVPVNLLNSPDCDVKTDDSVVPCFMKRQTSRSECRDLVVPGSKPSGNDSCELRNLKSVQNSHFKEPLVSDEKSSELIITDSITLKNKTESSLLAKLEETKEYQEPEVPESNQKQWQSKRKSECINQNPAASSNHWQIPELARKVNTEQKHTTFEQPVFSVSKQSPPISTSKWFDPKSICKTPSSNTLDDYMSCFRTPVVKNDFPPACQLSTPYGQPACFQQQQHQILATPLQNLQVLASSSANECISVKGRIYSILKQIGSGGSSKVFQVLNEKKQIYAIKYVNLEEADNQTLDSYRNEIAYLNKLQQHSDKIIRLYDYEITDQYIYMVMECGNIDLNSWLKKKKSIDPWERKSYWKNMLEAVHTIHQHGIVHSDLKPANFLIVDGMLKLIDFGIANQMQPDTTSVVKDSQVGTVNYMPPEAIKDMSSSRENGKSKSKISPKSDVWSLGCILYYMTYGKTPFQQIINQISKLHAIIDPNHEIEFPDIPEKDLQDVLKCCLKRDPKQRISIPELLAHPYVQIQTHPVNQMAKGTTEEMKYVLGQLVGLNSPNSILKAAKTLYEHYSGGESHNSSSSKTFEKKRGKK
Conditions: at 0.1 µM.

Assay [15] has as its system T6, Receptor-type tyrosine-protein kinase FLT3 (Homo sapiens), P36888 [D835Y].
T6 sequence (whole entry): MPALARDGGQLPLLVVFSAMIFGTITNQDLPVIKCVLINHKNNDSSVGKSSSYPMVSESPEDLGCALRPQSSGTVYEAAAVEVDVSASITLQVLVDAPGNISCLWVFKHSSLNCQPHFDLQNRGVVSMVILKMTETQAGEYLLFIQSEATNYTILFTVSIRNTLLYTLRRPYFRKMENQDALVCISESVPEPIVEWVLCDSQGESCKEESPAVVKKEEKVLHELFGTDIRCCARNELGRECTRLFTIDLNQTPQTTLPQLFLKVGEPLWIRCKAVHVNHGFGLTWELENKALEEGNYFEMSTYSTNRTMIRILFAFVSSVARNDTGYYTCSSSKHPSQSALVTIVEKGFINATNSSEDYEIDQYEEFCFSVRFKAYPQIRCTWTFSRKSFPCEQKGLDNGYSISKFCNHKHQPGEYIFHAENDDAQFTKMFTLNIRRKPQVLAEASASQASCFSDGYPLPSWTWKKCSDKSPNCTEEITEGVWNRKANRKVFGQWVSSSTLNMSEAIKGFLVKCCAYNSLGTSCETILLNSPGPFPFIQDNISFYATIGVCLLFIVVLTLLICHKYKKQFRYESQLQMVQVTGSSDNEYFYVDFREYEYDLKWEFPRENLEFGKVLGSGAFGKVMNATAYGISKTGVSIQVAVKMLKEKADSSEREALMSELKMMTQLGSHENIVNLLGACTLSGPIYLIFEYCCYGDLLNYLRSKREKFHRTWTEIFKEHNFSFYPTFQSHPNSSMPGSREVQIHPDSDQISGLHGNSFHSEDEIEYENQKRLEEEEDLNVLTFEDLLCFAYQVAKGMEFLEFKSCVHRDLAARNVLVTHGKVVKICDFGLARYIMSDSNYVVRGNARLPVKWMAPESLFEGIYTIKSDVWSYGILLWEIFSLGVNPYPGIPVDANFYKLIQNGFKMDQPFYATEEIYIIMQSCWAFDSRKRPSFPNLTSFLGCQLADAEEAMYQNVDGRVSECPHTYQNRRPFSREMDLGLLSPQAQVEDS
Conditions: at 1 µM.

The target in assay [16] is Vascular endothelial growth factor receptor 3 (Homo sapiens) (UniProt P35916). To be noted: at 0.1 µM.
Assay [17] shares this target. Conditions: at 1 µM.
Assay [18] has as its target Macrophage colony-stimulating factor 1 receptor (Homo sapiens) (UniProt P07333). To be noted: at 0.1 µM.
Assay [19] has the same target. To be noted: at 1 µM.
In assay [20] the target is Tyrosine-protein kinase Fyn (Homo sapiens) (UniProt P06241). To be noted: at 0.1 µM.
Chain of Tyrosine-protein kinase Fyn (Homo sapiens) (P06241 2-537 limits assumed): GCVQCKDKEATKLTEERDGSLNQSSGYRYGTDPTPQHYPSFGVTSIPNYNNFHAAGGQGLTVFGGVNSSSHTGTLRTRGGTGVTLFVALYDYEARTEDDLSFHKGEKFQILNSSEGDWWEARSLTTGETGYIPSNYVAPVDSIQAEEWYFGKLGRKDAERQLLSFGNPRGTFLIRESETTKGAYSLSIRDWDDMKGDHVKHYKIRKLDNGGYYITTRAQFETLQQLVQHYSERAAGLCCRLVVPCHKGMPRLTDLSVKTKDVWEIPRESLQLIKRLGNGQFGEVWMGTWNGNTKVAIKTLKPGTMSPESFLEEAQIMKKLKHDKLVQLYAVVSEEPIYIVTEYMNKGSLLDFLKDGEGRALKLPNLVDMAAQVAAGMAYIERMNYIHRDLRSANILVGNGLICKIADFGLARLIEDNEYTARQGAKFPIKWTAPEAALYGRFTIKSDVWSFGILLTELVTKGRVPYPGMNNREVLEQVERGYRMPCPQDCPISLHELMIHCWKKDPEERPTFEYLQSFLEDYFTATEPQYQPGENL

Chain of Serine/threonine-protein kinase Nek7 (Homo sapiens) (Q8TDX7 whole entry, looked up): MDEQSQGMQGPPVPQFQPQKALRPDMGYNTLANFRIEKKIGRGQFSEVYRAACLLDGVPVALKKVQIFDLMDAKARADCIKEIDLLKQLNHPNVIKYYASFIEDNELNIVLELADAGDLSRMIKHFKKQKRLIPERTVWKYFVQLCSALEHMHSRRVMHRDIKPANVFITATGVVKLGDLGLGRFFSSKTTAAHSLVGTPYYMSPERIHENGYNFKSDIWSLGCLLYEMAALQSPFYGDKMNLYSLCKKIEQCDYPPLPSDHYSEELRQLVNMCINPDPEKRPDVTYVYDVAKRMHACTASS
Chain of Vascular endothelial growth factor receptor 3 (Homo sapiens) (P35916 whole entry): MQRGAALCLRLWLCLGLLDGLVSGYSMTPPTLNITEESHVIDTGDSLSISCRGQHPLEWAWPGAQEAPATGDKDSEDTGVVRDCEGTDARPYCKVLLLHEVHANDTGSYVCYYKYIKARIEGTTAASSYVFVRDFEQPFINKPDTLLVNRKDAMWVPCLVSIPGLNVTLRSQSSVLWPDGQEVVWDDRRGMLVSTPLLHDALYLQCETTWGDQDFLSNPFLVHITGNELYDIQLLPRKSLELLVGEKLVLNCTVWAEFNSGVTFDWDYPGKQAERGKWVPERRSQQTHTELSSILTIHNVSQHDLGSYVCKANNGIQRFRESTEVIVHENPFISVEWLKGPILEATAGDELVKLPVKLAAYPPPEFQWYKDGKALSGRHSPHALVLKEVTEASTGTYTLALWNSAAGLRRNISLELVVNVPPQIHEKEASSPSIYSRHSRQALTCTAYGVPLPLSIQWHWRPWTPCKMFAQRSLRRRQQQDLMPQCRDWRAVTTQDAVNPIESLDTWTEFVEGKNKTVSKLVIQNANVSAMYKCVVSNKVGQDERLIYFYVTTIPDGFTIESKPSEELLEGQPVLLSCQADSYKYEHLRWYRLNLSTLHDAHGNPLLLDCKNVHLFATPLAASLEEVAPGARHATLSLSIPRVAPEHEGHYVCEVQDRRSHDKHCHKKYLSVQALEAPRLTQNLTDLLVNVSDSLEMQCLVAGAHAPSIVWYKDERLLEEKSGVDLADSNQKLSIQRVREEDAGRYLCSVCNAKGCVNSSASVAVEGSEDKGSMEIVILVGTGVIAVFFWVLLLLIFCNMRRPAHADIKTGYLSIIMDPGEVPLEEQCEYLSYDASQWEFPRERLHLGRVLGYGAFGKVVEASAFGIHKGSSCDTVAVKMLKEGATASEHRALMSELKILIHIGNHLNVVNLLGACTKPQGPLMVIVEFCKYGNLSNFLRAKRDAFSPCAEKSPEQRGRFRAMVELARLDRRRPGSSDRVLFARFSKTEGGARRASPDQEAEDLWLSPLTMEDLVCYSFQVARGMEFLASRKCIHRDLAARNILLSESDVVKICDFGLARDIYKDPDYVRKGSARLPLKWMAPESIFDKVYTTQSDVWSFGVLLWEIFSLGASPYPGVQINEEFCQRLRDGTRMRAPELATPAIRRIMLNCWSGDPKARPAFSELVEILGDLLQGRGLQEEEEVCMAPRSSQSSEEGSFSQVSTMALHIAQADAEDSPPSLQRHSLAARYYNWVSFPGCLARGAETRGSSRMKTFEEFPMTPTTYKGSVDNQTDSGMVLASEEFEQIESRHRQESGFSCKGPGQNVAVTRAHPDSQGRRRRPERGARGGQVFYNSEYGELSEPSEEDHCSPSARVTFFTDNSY
Chain of Macrophage colony-stimulating factor 1 receptor (Homo sapiens) (P07333 whole entry): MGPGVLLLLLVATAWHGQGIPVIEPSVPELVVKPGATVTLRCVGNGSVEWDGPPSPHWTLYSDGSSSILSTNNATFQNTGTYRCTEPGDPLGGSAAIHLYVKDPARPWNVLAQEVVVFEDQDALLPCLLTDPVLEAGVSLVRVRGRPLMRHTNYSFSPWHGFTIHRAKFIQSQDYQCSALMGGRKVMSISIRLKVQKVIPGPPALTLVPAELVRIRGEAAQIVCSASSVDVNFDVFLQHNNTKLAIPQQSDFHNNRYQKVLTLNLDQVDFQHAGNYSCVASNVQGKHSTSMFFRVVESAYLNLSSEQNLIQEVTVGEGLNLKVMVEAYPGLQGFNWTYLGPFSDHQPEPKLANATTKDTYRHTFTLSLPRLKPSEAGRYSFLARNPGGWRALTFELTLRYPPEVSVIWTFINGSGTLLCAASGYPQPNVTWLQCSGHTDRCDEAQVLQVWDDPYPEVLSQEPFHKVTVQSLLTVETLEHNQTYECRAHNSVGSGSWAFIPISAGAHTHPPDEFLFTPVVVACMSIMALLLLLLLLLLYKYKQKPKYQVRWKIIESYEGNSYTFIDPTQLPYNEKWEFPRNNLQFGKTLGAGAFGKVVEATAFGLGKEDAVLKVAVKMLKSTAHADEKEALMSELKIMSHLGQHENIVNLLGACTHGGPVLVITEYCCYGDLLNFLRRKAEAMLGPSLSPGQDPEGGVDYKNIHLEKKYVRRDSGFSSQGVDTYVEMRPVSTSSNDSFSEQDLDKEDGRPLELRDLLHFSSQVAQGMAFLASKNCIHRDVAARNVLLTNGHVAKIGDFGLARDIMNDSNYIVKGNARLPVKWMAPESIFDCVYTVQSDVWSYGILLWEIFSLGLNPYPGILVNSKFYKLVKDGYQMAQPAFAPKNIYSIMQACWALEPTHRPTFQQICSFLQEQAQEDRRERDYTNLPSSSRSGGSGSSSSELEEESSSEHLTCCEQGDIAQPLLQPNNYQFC
Chain of Serine/threonine-protein kinase PLK1 (Homo sapiens) (P53350 whole entry): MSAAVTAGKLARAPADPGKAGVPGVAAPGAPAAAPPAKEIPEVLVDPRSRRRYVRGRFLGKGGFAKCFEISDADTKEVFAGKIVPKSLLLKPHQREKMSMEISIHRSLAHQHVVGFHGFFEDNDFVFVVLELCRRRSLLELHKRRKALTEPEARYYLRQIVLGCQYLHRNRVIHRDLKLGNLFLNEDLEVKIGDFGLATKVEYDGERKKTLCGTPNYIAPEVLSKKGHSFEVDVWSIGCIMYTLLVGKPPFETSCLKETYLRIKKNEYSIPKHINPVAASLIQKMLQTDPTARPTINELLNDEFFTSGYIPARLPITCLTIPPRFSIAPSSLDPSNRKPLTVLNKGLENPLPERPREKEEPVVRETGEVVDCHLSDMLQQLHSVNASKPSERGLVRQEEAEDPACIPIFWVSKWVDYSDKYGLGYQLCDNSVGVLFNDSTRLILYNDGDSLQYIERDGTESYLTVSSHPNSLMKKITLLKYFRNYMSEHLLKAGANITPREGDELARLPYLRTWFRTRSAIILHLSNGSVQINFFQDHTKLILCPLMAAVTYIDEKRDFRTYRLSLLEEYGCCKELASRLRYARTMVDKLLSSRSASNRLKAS
Chain of Serine/threonine-protein kinase Nek6 (Homo sapiens) (Q9HC98 whole entry): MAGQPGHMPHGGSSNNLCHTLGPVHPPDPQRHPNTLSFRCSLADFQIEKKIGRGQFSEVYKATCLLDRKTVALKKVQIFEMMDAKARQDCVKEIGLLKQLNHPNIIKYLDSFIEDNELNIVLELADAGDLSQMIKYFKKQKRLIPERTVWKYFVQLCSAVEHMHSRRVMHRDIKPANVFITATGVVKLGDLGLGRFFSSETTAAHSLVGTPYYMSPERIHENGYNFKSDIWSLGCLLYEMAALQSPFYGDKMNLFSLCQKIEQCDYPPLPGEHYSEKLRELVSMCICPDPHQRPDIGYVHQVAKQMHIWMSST

As to `Cc1nc(-c2ccccc2)n2nc(NCCCN3CCOCC3)ncc12`, the inhibition is 6.26% in [1]; 1.82% in assay [2]; 1.68% in assay [3]; 3.14% in [4]; 1.97% in assay [5]; -0.18% in [6]. Moreover, the inhibition in assay [7] stood at 3.25%; in assay [8], 1.2%; in assay [9], 2.34%; in [10], 7.69%; in assay [11] it was 8.77%; in [12] it was 3.18%. The inhibition in assay [13] came out at 3.22%; in [14] it was 6.18%; in [15], 1.89%; in [16], 2.75%; in assay [17], 2.24%; in assay [18], 1.73%. Further, the inhibition was found to be 10.9% in assay [19] and 1.73% in assay [20].

Take `NS(=O)(=O)c1ccc(N/N=C2\C(=O)Nc3ccc(Cl)cc32)cc1`: the inhibition in [1] was 8.2%; in assay [2] it was 2.48%; in [3], 3.33%; in assay [4] it was 4.08%; in [5] it was 4.1%; in assay [6], 4.79%. Moreover, the inhibition in assay [7] stood at 4.93%; in assay [8] it was 2.88%; in assay [9], 3.63%; in assay [10], 7.35%; in assay [11] it was 9.42%; in assay [12] it was 1.63%. For the same molecule, the inhibition in [13] is 2.65%; in assay [14], 14%; in [15] it was 16.4%; in assay [16] it was 4.36%; in assay [17], 9.79%; in assay [18], 3.24%. The inhibition in assay [19] came out at 31.8%; in [20], 0.23%.

The inhibition is the relative decrease from the control value, in per cent.
